Bioassay records: PubChem BioAssay, University of Kansas High Throughput Screening Laboratory
Pf apPOL inh – Pf-apPOL DNA polymerase inhibition; Recombinant Pf-apPOL, molecular beacon fluorescence, 1.5 h; inhibition, % at 10 µM; hit rate 0.25% among 210,000
mHTT CaM bind – mHTT-calmodulin interaction abrogation | P42858 | AlphaScreen His-mHTT/GST-CaM binding, luminescence | inhibition, % at 15 µM | hit rate 3.6% among 190,000 | AID 1671202
A number is an active result; . = inactive; / = no result shown. Rows were chosen to be rich in hits. Some 3.6% of all compounds tested hit in one or more screens of this group. No stated cut-off is given here; in the data, active means inhibition above about 50%; inactive means the rest.

SMILES	Pf apPOL inh	mHTT CaM bind
COc1ccc([C@@H]2C[C@@H](c3ccccc3)Oc3cc(C)cc(C)c32)cc1	.	.
O=C(NC1CCCCC1)c1cc2n(n1)CCCN(Cc1ccc(F)cc1)C2=O	.	.
Brc1ccc2c(c1)OCCOCCOc1ccc(Br)cc1OCCO2	.	.
CC(C)N1C(=O)c2cccnc2Sc2cc(NC(=O)C(C)(C)C)ccc21	.	.
CNc1nccc(N2CCC(CC(=O)NCc3cnccn3)CC2)n1	.	.
COc1ccc(C2=NN(C(=O)CCC(=O)O)C(c3ccc(Br)cc3)C2)cc1 (configuration not stated)	.	.
CCCc1c(C)nc2c(C(=O)NCc3ccc(C)cc3)c[nH]n2c1=O	.	.
CS(=O)(=O)N(CC(=O)Nc1ccc(F)cc1F)c1ccc(Cl)cc1	.	.
CSc1ccc(NC(=O)N2CC3CC(NS(C)(=O)=O)C2C3)cc1 (configuration not stated)	.	.
CC(C)NC(=O)C1CN(C(=O)c2ccccc2F)CC1c1cccc(F)c1 (configuration not stated)	.	.
COc1ccc2c(c1)NC1(CCN(C(=O)Cc3cccc(F)c3)CC1)c1cccn1-2	.	73
COc1ccc(C2=NN(C(=O)CN3CCOCC3)C(c3ccc(F)cc3)C2)cc1 (configuration not stated)	.	.
CCC1=NN(C(=O)c2cccc(Br)c2)C(O)(C(F)(F)F)C1 (configuration not stated)	.	.
NC(=O)CSc1nc2ccccc2n1CCOc1ccc(Cl)cc1	.	64
O=C(NC1CCCC1)NC1CCN(c2ccccc2)C1=O (configuration not stated)	.	.
O=C(CN(c1ccccc1)S(=O)(=O)c1ccc(Cl)cc1)Nc1ccc2c(c1)OCO2	.	.
CCOc1ccccc1NC(=O)CC1Nc2cc(C)c(C)cc2NC1=O (configuration not stated)	.	.
COc1ccc(Br)cc1C1Oc2nc(SC)nnc2-c2ccccc2N1C(C)=O (configuration not stated)	.	.
CCN1c2cc(C)ccc2-n2cccc2C12CCN(C(=O)NCC(=O)OC)CC2	.	76
Cc1ccc(Nc2ccc(NC(=O)c3snnc3C)cc2)nn1	.	100.1
COc1cc(NC(=O)N2c3ccccc3Sc3ccccc32)cc(OC)c1	.	.
O=C(Nc1ccc(NC(=O)c2cccs2)cc1)c1ccc([N+](=O)[O-])cc1	.	.
CC(=O)c1ccc(NC(=O)c2ccc3nc(-c4ccco4)c(-c4ccco4)nc3c2)cc1	.	100
C=CCn1c(SCC(=O)NCc2cccnc2)nc2sc(C)c(C)c2c1=O	.	.
CCOc1ccccc1C(=O)N1CCC(COc2ccccc2C(=O)N2CCCC2)CC1	.	.
SMILES	Pf apPOL inh	mHTT CaM bind
O=C(NCCc1ccco1)C1CCN(Cc2cc3ccccc3n2Cc2ccccc2)CC1	.	58
Cc1onc(-c2ccccc2Cl)c1C(=O)c1ccc(F)cc1	.	/
Cc1ccc2sc(N(CCCn3ccnc3)C(=O)c3ccc4c(c3)OCCO4)nc2c1C	.	58
CC1(C)C2CCC1(C)C(OCC(O)CN1CCN(Cc3ccc(Cl)cc3)CC1)C2 (configuration not stated)	.	100
CCSc1nnc2c(n1)OC(c1cc3c(cc1[N+](=O)[O-])OCO3)Nc1ccccc1-2 (configuration not stated)	.	53
Cc1ccc(NC2=C(N3CCCCC3)C(=O)c3ccccc3C2=O)cc1	.	68.3
O=C(Cc1ccccc1F)N1CCCn2nc(-c3ccc(Cl)cc3)cc2C1	.	.
COc1cccc(CN=Cc2[nH]c3ccc(Br)c(Cl)c3c2O)c1OC	.	.
Cc1ccccc1NC(=O)C1CCCN(c2nc3c(s2)c(C)nn3-c2cccc(F)c2)C1 (configuration not stated)	.	.
COc1ccc(Cl)cc1C(=O)Nc1ccc(F)cc1	.	.
O=C(CC1c2ncccc2C(=O)N1c1ccccc1)N1CCOCC1 (configuration not stated)	.	.
Cc1ccc(CCNC(=O)c2nnn3c2COC(c2ccc(F)cc2)C3)cc1 (configuration not stated)	.	.
COc1ccc(NC(=O)COc2ccccc2C)cc1OC	.	.
COc1cc2c(cc1OC)C(COc1ccc3c(C)cc(=O)oc3c1)N(C(=O)c1ccc(Cl)cc1)CC2 (configuration not stated)	.	.
N#Cc1c(-c2ccco2)cc(-c2cccs2)[nH]c1=O	83	/
CCCn1cc2c3c(cccc31)CN(C(=O)c1ccccc1F)CC2	.	51
CSc1nnc2c(n1)OC(c1ccsc1)Nc1ccccc1-2 (configuration not stated)	.	.
Cc1ccc(NC(=O)C(=O)N2CCN(c3cccc(Cl)c3)CC2)c([N+](=O)[O-])c1	.	.
CCCCN(C)C(=O)c1cc2c(n1C)CCN(Cc1cccc(F)c1)C2	.	.
Cc1nc(C(F)(F)F)ccc1C#N	.	/
O=C1C=CC(=O)N1c1ccc(Oc2cccc(Oc3ccc(N4C(=O)C=CC4=O)cc3)c2)cc1	.	91
C=C1CCN([C@@H](CC(C)C)C(=O)O)S(=O)(=O)c2ccccc21	.	.
O=S(=O)(c1ccc2[nH]c3c(c2c1)CCCC3)N1CCc2ccccc21	.	78
CCOC(=O)Cc1nn(Cc2nc(-c3ccc(C)cc3)cs2)c(=O)c2ccccc12	.	/
O=C(Nc1ccc(F)cc1)OCCN1CCCC12CCC(c1ccccc1)CC2 (configuration not stated)	.	.
SMILES	Pf apPOL inh	mHTT CaM bind
Brc1cccc(CN2CCC(N3CCCCC3)CC2)c1	.	.
Cc1nn(Cc2ccc(Cl)c(Cl)c2)c(C)c1NC(=O)c1cc(-c2ccco2)on1	.	57
CC(Oc1ccccc1)c1nc2c(Br)cc(Br)cc2c(=O)o1 (configuration not stated)	.	.
O=C(NC1CCc2[nH]c3ccc(Br)cc3c2C1)C1CC=CCC1 (configuration not stated)	.	98
Cc1ccc(-n2nc3c(c2NC(=O)c2cccc([N+](=O)[O-])c2)CSC3)c(C)c1	.	.
O=Cc1ccc(-c2ccc(S(=O)(=O)O)cc2)o1	.	76
C#CCOc1ccc(/C=C2\NC(=O)N(Cc3ccccc3F)C2=O)cc1	.	.
O=C(c1ccncc1)N1CCc2c(nc3cc(-c4ccccc4Cl)[nH]n3c2=O)C1	.	.
Cc1ccc(CNC(=O)N2CCC3(CC2)Nc2ccccc2-n2cccc23)cc1	.	77
Cc1ccc(NC(=O)c2cccnc2-c2ccsc2)c(C)c1	.	.
Cc1c(C(c2ccco2)c2c(C)n(C)n(-c3ccccc3)c2=O)c(=O)n(-c2ccccc2)n1C	.	.
O=C(Nc1cccc2cccnc12)c1ccc(Cl)cc1Cl	.	.
CC1=NN(c2ccccc2)C(=O)C1	.	/
CC(N)=Nc1sc2c(c1C#N)CCCC2	.	.
COc1ccccc1N1CCN(C(=O)c2ccc(Cl)cc2[N+](=O)[O-])CC1	.	.
CC(C)CN1CCC(=O)N([C@H](COc2ccccc2)Cc2ccccc2)CC1	.	.
O=C1c2ccc(-c3nc4ccccc4o3)cc2C(=O)N1c1ccc([N+](=O)[O-])cc1	.	.
